Sampled rows, rich in hits. Any-hit rate of the full collection: about 4.6%.
LASV entry inh: qHTS for Inhibitors of binding or entry into cells for Lassa Virus | 1.2% of 300,000 active | Lassa virus pseudotype entry inhibition, cell reporter | AID 540256, 2011 | Potency, µM (titrated, usually from 37.9 µM), for the others: at the highest dose activity change, negative = inhibition, usual class: inhibitors; calls by dose curve; tested in HEK293 cells; note: nearly all actives have a fitted effect of over 50% in size
Vaccinia mCherry: qHTS for Stage-Specific Inhibitors of Vaccinia Orthopoxvirus: mCherry Reporter Primary qHTS. Vaccinia virus mCherry reporter infection, fluorescence. Potency, µM (series often up to 36.5 µM), inactives show at the highest dose activity change, negative = inhibition, hits mostly inhibitors. 0.63% of 310,000 active; calls by dose curve; tested in A549 cells; note: nearly all actives have a fitted effect of over 35% in size
HCV inhibitor: qHTS Assay for Inhibitors of Hepatitis C Virus (HCV). Potency, µM (highest dose often 41.8 µM), for the others: at the highest dose activity change, negative = inhibition, usual class: inhibitors. Huh7.5.1 HCVcc-Cre infection, luciferase reporter, 44 h. 3.4% of 340,000 active; active = well fitted inhibition curve with a large enough effect; inconclusive = small, poorly fitted or top-dose-only effect, or another doubt; inactive = no such curve, though single readings can be large or run the other way
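1,000 cells/well; 4 h culture; + compound; + HCVcc-Cre (~0.5 moi); 44 h; luciferase substrate, RT 15 min; read 15 sec.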
Marburg entry inh: qHTS for inhibitors of binding or entry into cells for Marburg Virus; Marburg virus pseudotyped entry inhibition, cell reporter; Potency, µM (doses to about 37.8 µM), without a hit: at the highest dose activity change, negative = inhibition, actives largely listed as inhibitors; 1.8% of 300,000 active; calls by dose curve; tested in HEK293 cells
Vaccinia Venus: qHTS for Stage-Specific Inhibitors of Vaccinia Orthopoxvirus: Venus Reporter Primary qHTS. Vaccinia virus Venus reporter expression, fluorescence. Potency, µM (doses to about 36.5 µM), without a hit: at the highest dose activity change, negative = inhibition, actives largely listed as inhibitors. 0.46% of 330,000 active; calls by dose curve; tested in A549 cells; note: nearly all actives have a fitted effect of over 30% in size
Active calls of the source: *; i = inactive; ? = inconclusive; . = no result given; ! = a repeat was not active; [ ] = dose if it differs, or a comment. % is set by controls: 0 for no effect and ±100 for the full control effect; potency is the fitted concentration of half-maximal effect.

SMILES	LASV entry inh	Vaccinia mCherry	HCV inhibitor	Marburg entry inh	Vaccinia Venus
COc1ccc(CC2SC(=Nc3ccc(F)cc3)NC2=O)cc1 (stereo unspecified)	4.47µM*	i	3.4%	-12.7%[46.1 µM]	-0.6%
CCc1cccc(NC(=O)Cn2c(=O)n(Cc3ccccc3)c(=O)c3c(C)c(C(=O)N(C)C)sc32)c1	-16.7%[46.1 µM]	-24.9%	.	.	-10.4%
COc1ccc(CN2CCN(Cc3ccccc3F)CC2)c(OC)c1	-0.3%	-15.2%	-14.7%	?	-2.7%
Cc1ccc(NC(=O)COc2ccccc2C(N)=O)cc1S(=O)(=O)N1CCCCCC1	.	.	5.01µM*	.	.
c1ccc(-c2cnc(-c3cccnc3)o2)cc1	1.3%	-5.0%	?	?	-16.9%
Cc1c(C(=O)Nc2ccncc2)sc2nc(-c3ccc(F)cc3)cn12	.	-21.8%	10µM*	.	?
CCCCN1CC(COCc2ccccc2)Oc2cccc(OCCN3C(=O)[C@@H]4[C@H](C3=O)C3C=C[C@H]4C3)c2S1(=O)=O (stereo partly specified)	.	-5.6%	10µM*	.	-28.0%
CCC(=O)Nc1cc(-c2nn(C)c(=O)c3ccccc23)ccc1OC	17.9%	.	-17.8%	?	.
COc1ccc2c(c1)c(=O)c(S(=O)(=O)c1ccc(Cl)cc1)cn2Cc1cc(C)ccc1C	8.5%[46.1 µM]	0.8%	.	12.2%[46.1 µM]	-6.0%
CCOC(=O)c1ccccc1NC(=O)CSc1ccc(-c2sc(C)nc2C)nn1	-6.9%[46.1 µM]	-4.7%	.	.	-8.0%
COc1ccc(CC(N)c2csc(Nc3cnccn3)n2)cc1 (stereo unspecified)	.	-21.5%	.	.	-16.7%
Clc1ccc(-c2csc3ncnc(Sc4nnnn4-c4ccccc4)c23)cc1	.	10µM*	.	.	?
O=[N+]([O-])c1ccc(-c2cnc(SC(c3ccccc3)c3ccccc3)[nH]2)cc1	3.55µM*	?	?	?	?
C=CCNC(=O)c1ccccc1NC(=O)c1ccc(Cl)c(S(=O)(=O)Nc2cc(C)ccc2C)c1	?	i	12.6µM*	?	?
C[C@@H]1CC2CCCC2[C@]2(O1)C(=O)Nc1ccccc12 (stereo partly specified)	.	.	.	-3.9%[14.2 µM]	.
CC[C@H](C)C(=O)O[C@H]1CCC=C2C=C[C@H](C)[C@H](CC[C@@H]3C[C@@H](O)CC(=O)O3)[C@H]21	0.0%	-5.2%	0.562µM*	?	-19.6%
Cc1cccc(CN2[C@@H](C)[C@H](c3ccccc3)Oc3cc(Br)ccc3S2(=O)=O)c1	1.0%[46.1 µM]	.	.	.	.
COc1ccc2c(c1)-c1nc(/N=C/c3cccc(OC)c3O)sc1CC2	13.9%	-7.6%	?	?	-22.5%
O=C(C[n+]1cccc2cccc(O)c21)c1ccc(Cl)cc1	.	i	.	.	3.6%
CC(C)(C)c1ccc(C(=O)Nc2cc(-c3ccccc3)nn2-c2ccccc2)cc1	0.1%[46.1 µM]	0.8%	.	.	-7.7%
COc1ccc(NC(=O)CSc2c3c(nc4ccc(Cl)cc24)CCCC3)cc1Cl	8.2%[46.1 µM]	-12.9%	.	-4.1%[46.1 µM]	-17.2%
Cc1ccc(NC(=O)CCl)cc1S(=O)(=O)N1CCCCCC1	-24.8%	-11.5%	?	?	-14.5%
Cc1cc(N2CCOCC2)nc2ccc(NC(=O)CCC(=O)N3CCN(c4cccc(C(F)(F)F)c4)CC3)cc12	?	?	11.2µM*	?	?
C[C@@H]1COc2cc(Br)ccc2S(=O)(=O)N1	0.6%[46.1 µM]	.	.	.	.
CCC(Sc1nnc(C)n2c1cc1occc12)C(=O)Nc1ccccc1F (stereo unspecified)	6.0%[46.1 µM]	-6.3%	.	.	-9.6%
SMILES	LASV entry inh	Vaccinia mCherry	HCV inhibitor	Marburg entry inh	Vaccinia Venus
Cc1ccc(-c2nn(CC(=O)NCc3cc(-c4nn(C)c(=O)c5ccccc45)ccc3C)c(=O)c3ccccc23)cc1	?	?	?	3.16µM*!	?
COc1ccc([C@]23Cc4cc(OC)c(OC)cc4[C@H](O2)C2=C(CC(C)(C)CC2=O)O3)cc1	.	.	.	20.0%[14.2 µM]	.
Cc1ccc(C)c(C(=O)Cn2ncc(Cl)c(Cl)c2=O)c1	?	-21.4%	10µM*	10µM*	?
O=C(COC(=O)c1c2c(nc3ccccc13)CCCCC2)c1ccc(Cl)s1	9.6%	-16.6%	10µM*	7.1%	-14.2%
CCC(=O)Nc1nc2c(OC)ccc(OC)c2s1	.	-30.2%	11.2µM*	.	-6.2%
OCC1(Cc2ccc(Cl)cc2)CCN(Cc2ccccc2F)CC1	-0.8%[46.1 µM]	-6.0%	-3.8%	?	-24.2%
Cc1ccc(C(C)(C)C)c(SCC(=O)Nc2nnc(C)s2)c1	7.08µM*	-11.3%	?	7.08µM*	-10.1%
[O-][n+]1onc2c1CCc1c-2nn(-c2ccccc2Cl)[n+]1[O-]	?	1µM*	-1.7%	?	1.26µM*
CCc1ccc(NC(=O)c2sc3nc(C)nc(N4CCN(c5ccccn5)CC4)c3c2C)cc1	12.2%[46.1 µM]	-3.3%	1.2%	10µM*	-0.4%
